# Data: ChEMBL document CHEMBL3433997, “St. Jude Leishmania screening dataset” (2016)
# Assays:
# Format in all cases: functional
# [1] = target: Solute carrier family 2, facilitated glucose transporter member 1 (Homo sapiens) (UniProt P11166); test: ST_JUDE_LEISH: Cytotoxicity at 2uM final concentration against transgenic Leishmania Mexicana promastigotes LmGLUT1 that are glucose transport deficient and complemented with the human glucose transporter GLUT1. Activity is measured by DNA content using SYBR green in vitro
# [2] = target: Hexose transporter 1 (Plasmodium falciparum) (UniProt O97467); test: ST_JUDE_LEISH: Cytotoxicity at 2uM final concentration against transgenic Leishmania Mexicana promastigotes LmPfHT that are glucose transport deficient and complemented with the Plasmodium falciparum hexose transporter. Activity is measured by DNA content using SYBR green in vitro
# [3] = target: Glucose transporter (Leishmania mexicana) (UniProt O61059); test: ST_JUDE_LEISH: Cytotoxicity at 2uM final concentration against transgenic Leishmania Mexicana promastigotes LmGT2 that are glucose transport deficient and complemented with the L. Mexicana glucose transporter 2. Activity is measured by DNA content using SYBR green in vitro
# Chain of Solute carrier family 2, facilitated glucose transporter member 1 (Homo sapiens) (P11166 whole entry): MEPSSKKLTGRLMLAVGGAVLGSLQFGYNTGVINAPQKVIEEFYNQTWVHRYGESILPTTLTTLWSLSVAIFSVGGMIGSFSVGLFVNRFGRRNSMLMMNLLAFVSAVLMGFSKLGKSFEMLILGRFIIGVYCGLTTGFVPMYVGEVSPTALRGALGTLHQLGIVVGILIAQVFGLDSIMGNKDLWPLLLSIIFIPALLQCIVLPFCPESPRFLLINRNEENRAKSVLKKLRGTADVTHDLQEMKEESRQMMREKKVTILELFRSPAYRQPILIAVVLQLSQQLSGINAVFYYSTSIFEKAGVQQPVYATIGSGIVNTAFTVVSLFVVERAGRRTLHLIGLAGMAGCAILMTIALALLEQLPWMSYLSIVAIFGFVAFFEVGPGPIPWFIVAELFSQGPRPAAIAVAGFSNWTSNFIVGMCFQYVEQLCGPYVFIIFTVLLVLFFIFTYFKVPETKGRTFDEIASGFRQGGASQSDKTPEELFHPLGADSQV
Structure (SMILES),inhibition [1],inhibition [2],inhibition [3]
O=C(Nc1ccc(Cn2ncc(N3CCCNCC3)c(Cl)c2=O)cc1)Nc1cc(C(F)(F)F)cc(C(F)(F)F)c1,2.99%,1%,1.99%
CN(C)CCNCc1nc(-c2ccc3c(Nc4ccc(Cl)cc4F)ccnc3c2)cs1,9.87%,8.58%,10.1%
CCOC(=O)c1ccc(NC(=O)N(Cc2ccc(-c3ccc(CN4CCNCC4)cc3)cc2)Cc2cccnc2)cc1,2.01%,2.09%,0.48%
CCCc1cc(OC)c(C[C@@H]2c3cc(O)c(Cl)cc3CCN2C)cc1OC,3.17%,2.87%,3%
FC(F)(F)c1cccc(Nc2nc3ccccc3nc2Nc2cccc(C(F)(F)F)c2)c1,-0.24%,0.5%,0.85%
CCOc1cc(Cc2cnc(N)nc2N)cc(OCC)c1-n1cccc1,5.67%,5.64%,1.36%
Cc1nc(-c2cccc(Nc3nccc(NCC(O)c4ccccc4C)n3)c2)cs1 (stereo not drawn),2.79%,3.57%,3.17%
Cc1ccccc1N1CCN(c2ncc(C(=O)NC3CC3)cc2Cl)CC1,6.45%,6.74%,5.71%
CCc1c[nH]c2c(N3CCCC3=O)cc(C(=O)N[C@@H](Cc3ccccc3)[C@H](O)CNC(C)(C)c3cccc(OC)c3)cc12,-0.15%,1.3%,1.9%
Clc1cccc(C=NN=c2cc[nH]c3ccccc23)c1,1.39%,2.56%,2.9%
FC(F)(F)c1ccc2[nH]c(-c3cccc(-c4cccc(CNCc5cnn(-c6ccccc6)n5)c4)c3)nc2c1,5.47%,5.16%,3.27%
COc1cccc(CCN(Cc2ccccc2-c2ccc(CNC3CC(C)(C)NC(C)(C)C3)cc2)C(=O)NC2CCCCC2)c1,0.9%,0.87%,2.67%
O=c1cc(-c2ccc3ccccc3c2)[nH]c2ccccc12,2.83%,2.68%,2.23%
Cc1cc(=NN=Cc2ccccc2Cl)c2cc(F)ccc2[nH]1,3.99%,2.95%,2.23%
CCc1cn(C)c2c(N3CCCC3=O)cc(C(=O)N[C@@H](Cc3ccccc3)[C@H](O)CNC(C)(C)c3cccc(OC)c3)cc12,4.6%,2.52%,7.65%
CC(Nc1nncc(-c2cccc(F)c2)n1)c1ccc(F)cc1 (stereo not drawn),11.7%,9.2%,10.7%
CCOc1cc(Cc2cnc(N)nc2N)cc(Br)c1OC,0.49%,2.73%,2.29%
Cc1ccc(Nc2nc(N/N=C/c3ccccc3[N+](=O)[O-])nc(Nc3ccc([N+](=O)[O-])cc3)n2)cc1C,12.9%,8.51%,5.3%
O=C(NC1c2ccccc2Oc2ccccc21)c1ccccc1O,-3%,-0.11%,-0.01%
CC(C)OCCCNC(=O)c1nc(-c2cccc(C(F)(F)F)c2)sc1C(C)C,3.62%,4.03%,4.46%
COc1cccc([C@@H](CC(=O)Nc2cc(C(F)(F)F)ccc2OC)Nc2ccc(C#N)c3ccccc23)c1,7.27%,5.34%,4.83%
O=C(Cn1c(CCc2cccc(F)c2F)nc(=O)c2ccccc21)N(CCCN1CCCCC1)Cc1ccc(-c2ccc(C(F)(F)F)cc2)cc1,2.28%,3.25%,1.99%
O=C(/C=C/c1ccc(Cl)c(Cl)c1)NCCCCCN1CCC(C(=O)Nc2cccc(Cl)c2)CC1,2.86%,1.97%,2.09%
CCC(CCON1C(N)=NC(N)=NC1(C)C)c1ccc(Cl)c(Cl)c1 (stereo not drawn),3.2%,3.06%,3.3%

Structure (SMILES),inhibition [1],inhibition [2],inhibition [3]
O=C(N[C@@H](Cc1ccccc1)C(=O)NCc1cccc2ccccc12)c1ccc(O)c(-c2ccc(Cl)c(Cl)c2)c1,0.35%,2.09%,0.79%
COc1cccc2cc(C(=O)N[C@@H](CC(C)C)C(=O)N[C@H](C=NNC(=O)OC(C)(C)C)CC(C)C)oc12,2.6%,1.47%,0.48%
O=C(Nc1ccc(-c2nc3ccc(NC(=O)c4ccc(Br)cc4)cc3[nH]2)cc1)c1ccc(Br)cc1,-0.81%,-0.68%,-2.77%
CC(C)N1CCC(N(Cc2ccc(-c3ccc(C(F)(F)F)cc3)cc2)C(=O)Cn2c(SCc3cccc(F)c3F)nc(=O)c3ccccc32)CC1,6.03%,4.99%,4.15%
CCc1cc(-c2onc(C(F)(F)F)c2-c2ccccc2)c(O)cc1OC,3.95%,3.34%,7.43%
CC(Cc1ccc(NC(=O)c2ccc(CC(C)NCc3ccc(Cl)cc3)cc2)cc1)NCCc1cccc(Cl)c1 (stereo not drawn),10.3%,6.78%,1.33%
O=C(Nc1ccc(Cl)cc1)N[C@H]1CCN(Cc2ccc(OCCCN3CCCCC3)cc2)C1,-0.92%,1.45%,0.1%
CCC1CCc2cc(N)cc(-c3nc4c(c(C)nn4CC)c(=O)[nH]3)c2O1 (stereo not drawn),5.2%,4.15%,3.42%
CCc1cn2c3c(cc(C(=O)N[C@@H](Cc4cccc(F)c4)[C@H](O)CNC4CC4)cc13)N(C)S(=O)(=O)CC2,2.18%,3.5%,4.48%
COc1ccc2nccc([C@@H](O)CN3CCC(NCc4cc5ccccc5o4)CC3)c2c1,10.1%,15.3%,5.59%
Cc1cc(N(CCN2CCCCC2)CCN2CCCCC2)nc(Nc2ccc(Cl)cc2)n1,3.2%,1.3%,2.83%
CN1CCN(c2cc3c(Nc4ccc5c(cnn5Cc5ccccc5)c4)ncnc3cn2)CC1,1.33%,2.08%,2.17%
c1cc(CN2CCCCC2)cc(-c2ccc(-c3nc4ccccc4[nH]3)s2)c1,4.86%,1.16%,-0.82%
COc1ccccc1NC(=O)Nc1cccc(-c2cccc(-c3nc4cc(C(F)(F)F)ccc4[nH]3)c2)c1,-1.22%,-0.1%,0.05%
O=C(Nc1cc(Cl)cc(Cl)c1)N[C@H]1CCN(CCCCCNC(=O)C2CC2c2ccc(Cl)c(Cl)c2)C1 (stereo partly drawn),0.25%,-1.16%,2.06%
CC[C@H](C)[C@@H](C(=O)N1CCOCC1)N1CC[C@H](NS(=O)(=O)CC(C)(C)c2ccc(Cl)cc2)C1=O,0.22%,0.79%,-1.13%
Cc1nc2ccc([N+](=O)[O-])cc2c(=O)n1OCc1ccccc1,2.26%,2.03%,2.66%
CCCCNc1nc(NCCCC)c2c(C)c(Cc3ccccc3)c(NCCCC)nc2n1,39.8%,43.6%,12.3%
COc1cc(C(=O)Nc2ccc3nc(N4CCN(C)CC4)cc(C)c3c2)cc(OC)c1OC,1.09%,0.31%,-0.52%
COc1cc(NC(=O)/C=C/c2cc(F)cc(F)c2F)cc(OCCN2CCCCC2)c1,5.16%,3.35%,4.25%
CC(=O)N1N=C(c2[nH]c3ccc(Br)cc3c2C)OC1c1ccccc1 (stereo not drawn),4.69%,4.06%,3.6%
CCCCCCn1c(Sc2ccc(C#N)c([N+](=O)[O-])c2)nnc1-c1ccccc1,8.64%,11.1%,6.76%
COc1ccc(-c2cccc(NC(=O)c3ccc(Cl)cc3)c2)cc1CN1CCC(O)CC1,5.4%,0.09%,1.8%
c1ccc(C2CCN(Cc3ccc(-c4c[nH]c5nc(NC6CCCC6)ncc45)cc3)CC2)cc1,2.79%,2.07%,1.65%

Structure (SMILES),inhibition [1],inhibition [2],inhibition [3]
CCN(CCCN1CCCCC1)c1cc(C)nc(Nc2ccc3c(c2)CCC3)n1,-1.26%,1.07%,0.58%
CC1(C)CCC(C)(C)c2c1ccc(C1CCN(CCCCNC(=O)c3ccc(-c4ccc(C#N)cc4)cc3)CC1)c2O,0.66%,0.22%,0.63%
CCOC(=O)c1cnc2c(OC)cc(OC)c(Cl)c2c1Nc1ccccc1,5.44%,4.89%,6.19%
Cc1cc(CNC(c2ccccc2)C2CCC2)cc(C)c1O (stereo not drawn),14.2%,14.3%,10.1%
CSC1=NC(=Nc2c(C)cccc2C)C2(CCCCC2)N1c1ccccc1Cl,-1.1%,-1.21%,-2.07%
CC(C)C[C@H](Nc1ccnc(NCC2CCCCC2)n1)C(=O)NCCOc1ccccc1,2.57%,3.02%,2.47%
NS(=O)(=O)Cc1cccc(-c2ccnc3ccc(-c4cccc(S(N)(=O)=O)c4)cc23)c1,3.2%,0.84%,1.72%
CCCN1CCN(CC(O)CNC(=O)Nc2ccc(Br)cc2)CC1 (stereo not drawn),3.68%,4.03%,3.09%
O=C(Nc1nc(-c2ccccn2)cs1)c1ccc(S(=O)(=O)N2CCc3ccccc32)cc1,9.61%,15.1%,2.63%
COC(=O)c1ccc(-c2ccc(-c3cccnc3)cc2C)cc1,91.7%,90.5%,74.1%
CN1CCN(CC(=O)Nc2cccc(-c3ccc(-c4nc5cc(C(F)(F)F)ccc5[nH]4)cc3)c2)CC1,0.96%,0.81%,1.35%
COc1ccc2nccc([C@@H](O)CN3CCC(NC(=O)C(c4cccs4)N4CCN(c5ccc(F)cc5)CC4)CC3)c2c1 (stereo partly drawn),5%,3.71%,4.65%
CNCCNCc1cccc(-c2ccc(-c3nc4cc(C(F)(F)F)ccc4[nH]3)s2)c1,2.35%,3.82%,1.39%
c1ccc(CCNc2ccnc(Nc3ccc4cn[nH]c4c3)n2)cc1,17.8%,14.8%,10%
CCOc1cc2ncnc(Nc3ccc(OCc4ccccc4Br)c(OC)c3)c2cc1OCC,5.55%,5.15%,2.49%
O=C(NCCCCN1CCN(c2cccc(Cl)c2Cl)CC1)c1ccc2c(c1)CCN(C1CCC1)CC2,1.09%,-1.47%,-0.46%
O=C(Nc1cc(Cl)cc(Cl)c1)c1cc(Cl)c(=O)n(Cc2cccc(Cl)c2)c1,3.25%,-1.14%,-1.24%
Cc1cc(-c2cc3nc4c(c(O)n3n2)CCCC4)c(C)o1,4.05%,8.94%,6.14%
COC(=O)CNC(c1ccccc1)c1cc(Br)ccc1NC(=O)c1ccccc1Br (stereo not drawn),7.18%,16.3%,5.19%
O=C(Cc1cc(F)cc(F)c1)NC1CCN(c2ccnc3cc(Cl)ccc23)C1 (stereo not drawn),1.93%,1.66%,2.22%
CCC(c1ccccc1)c1nn2c(-c3cccs3)nnc2s1 (stereo not drawn),2.96%,3.46%,0.64%
Cc1cccc2nc(-c3cccc(-c4ccc(NC(=O)COC(C)C)cc4)c3)[nH]c12,-3.18%,0.45%,-2.12%
COCCNCc1cccc(-c2ccc3c(Nc4ccc(F)cc4Cl)ccnc3c2)c1,-1.97%,2.48%,0.78%
